Experimental data: PubChem BioAssay (NCI)
Compounds without any hit were thinned out: in the full panel of roughly 79,000, 15% have a hit. Rule as the data show it: active = growth inhibition above about 70%; inactive = the rest.

Experiments:
[1] = NCI Yeast Anticancer Drug Screen. Data for the rad50 strain (AID 155);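 also: 0% = growth of vehicle-only cultures of the same strain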; settings: S. cerevisiae rad50 strain growth inhibition; at 50.0 µM; hits give high values
How it was run: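 Inhibition values express reduced yeast growth in compound-treated cultures relative to vehicle-treated controls.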

[2] = NCI Yeast Anticancer Drug Screen. Data for the mec2-1 strain (AID 157); settings: S. cerevisiae mec2-1 strain, at 50.0 µM, hits give high values
How it was run: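 Using mec2-1 yeast: add compound, measure growth, express inhibition versus vehicle-treated cultures.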

[3] = NCI Yeast Anticancer Drug Screen. Data for the sgs1 mgt1 strain (AID 161);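 also: 0% = growth of cultures given vehicle only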; settings: S. cerevisiae sgs1 mgt1 strain, at 50.0 µM, hits give high values
How it was run: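 Growth of a repair-deficient yeast mutant was monitored after compound treatment and expressed as inhibition relative to vehicle-treated cultures.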

[4] = NCI Yeast Anticancer Drug Screen. Data for the cln2 rad14 strain (AID 165);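 also: 0% = growth equal to vehicle treated cultures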; settings: S. cerevisiae cln2 rad14 strain, at 50.0 µM, hits give high values
How it was run: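 Yeast strain cln2 rad14, bearing defects in cell cycle control and DNA repair, serves as the test system; values reflect growth inhibition compared with vehicle.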

[5] = NCI Yeast Anticancer Drug Screen. Data for the bub3 strain (AID 167); settings: S. cerevisiae bub3 mutant strain, at 50.0 µM, hits give high values
How it was run: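 Steps: expose the mutant yeast strain to compound; grow alongside vehicle-treated cultures; measure growth; express inhibition against the vehicle cultures.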

[6] = NCI Yeast Anticancer Drug Screen. Data for the mlh1 rad18 strain (AID 175); settings: S. cerevisiae mlh1 rad18 strain growth inhibition; at 50.0 µM; hits give high values
How it was run: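 Steps: expose repair-defective yeast to compound; measure growth; express inhibition against vehicle-treated controls.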

Measured: growth inhibition

COc1cc(CCC(=O)NS(=O)(=O)c2ccccc2)cc(OC)c1OC
inactive: [1] 4.2% | [2] 1.9% | [3] -6.75% | [4] -2.85% | [5] -3.85% | [6] 10.2%

COc1ccc([N+](=O)[O-])cc1NC(=O)N/N=C(\C)C(C)(C)C
inactive: [1] 5.2% | [2] 18.2% | [3] 8.8% | [4] -9.35% | [5] 3.4% | [6] 6.3%

Nc1ncnc2c1ncn2C1CC(O)C(COP(=O)(O)O)O1 (stereo not given)
inactive: [1] 0.15% | [2] -4.65% | [3] 0.85% | [4] -23.4% | [5] 0.45% | [6] 4.7%

O=C1CSC(=S)N1c1ccccc1
inactive: [1] 2.2% | [2] -3.8% | [3] -3.6% | [4] -4.75% | [5] 0.8% | [6] 2.9%

O=S(=O)(O)c1cc2c3ccccc3ccc2c2ccccc12
inactive: [1] 1.75% | [2] -5.35% | [3] 13.8% | [4] -15.5% | [5] -1.35% | [6] 21.8%

CCCc1nc2ccccc2c(=O)n1/N=C/c1ccc(Cl)cc1
inactive: [1] 0.5% | [2] 7.3% | [3] -0.4% | [4] 5.7% | [5] 0.9% | [6] 7.95%

O=C1C2C3C=CC(C2C(=O)N1COP(=O)(O)O)C1C2C(=O)N(COP(=O)(O)O)C(=O)C2C31 (stereo not given)
inactive: [1] 2.1% | [2] 0.3% | [3] 0.95% | [4] 19.1% | [5] -11.2% | [6] -14.1%

CCOC(=O)c1nc(C)oc1C(=O)OCC
inactive: [1] 0.85% | [2] -12.9% | [3] -14.6% | [4] -13.9% | [5] -7.3% | [6] -3.85%

Cc1ccc(NS(=O)(=O)c2ccc(F)cc2)c(C)c1
inactive: [1] 15.4% | [2] 19.1% | [3] -2% | [4] -14.2% | [5] -0.2% | [6] -9.15%

NC(CCC(=O)O)C(=O)NC(Cc1c[nH]c2ccccc12)C(=O)O (stereo not given)
inactive: [1] -12.7% | [2] 12.3% | [3] -5.05% | [4] -23.1% | [5] -22.4% | [6] -24.6%

Nc1nc(N)nc(Cc2ccccc2)n1
inactive: [1] -24.4% | [2] -3.45% | [3] -17.9% | [4] -58.4% | [5] -15% | [6] -57.9%

Cn1c(=O)c2[nH]c(SCc3ccccn3)nc2n(C)c1=S
inactive: [1] 6.05% | [2] -42.5% | [3] -20.9% | [4] -47.1% | [5] -26.6% | [6] 13.4%

ClC1=C(Cl)C2(Cl)C3C(c4ccc(I)cc4C4C3C3(Cl)C(Cl)=C(Cl)C4(Cl)C3(Cl)Cl)C1(Cl)C2(Cl)Cl (stereo not given)
inactive: [1] 14.6% | [2] 15.4% | [3] 8.8% | [4] 14.1% | [5] 20.6% | [6] 16.9%

O=C(O)CNCc1ccccc1
inactive: [1] 2.85% | [2] 22.5% | [3] 14.6% | [4] -4.45% | [5] 16.4% | [6] -15.3%

CC(C)c1ccc2c(c1)CC[C@H]1[C@](C)(COCCC#N)CCC[C@]21C
inactive: [1] -10.9% | [2] -28.2% | [3] -14.2% | [4] -63.1% | [5] -17.1% | [6] -30%

c1ccc(COc2ccc3c(c2)CN(Cc2ccccc2)CO3)cc1
inactive: [1] -21.1% | [2] -28.9% | [3] 33.6% | [4] -18.6% | [5] 62.2% | [6] -9.1%

O=C(O)c1onc2ccccc12
inactive: [1] -17.9% | [2] -15.1% | [3] -35.2% | [4] -7.7% | [5] -5.15% | [6] -29.8%

COc1ccc(OC)c(NC(=O)CCC/C(CC(=O)c2ccc(O)c(OC)c2)=N\Nc2ccc([N+](=O)[O-])cc2)c1
inactive: [1] -25.8% | [2] -0.7% | [3] -38.5% | [4] 23.1% | [5] -6% | [6] -25.6%

O=C(Oc1ccccc1)Oc1c(Cl)cc([N+](=O)[O-])cc1[N+](=O)[O-]
inactive: [1] 25% | [2] 1.4% | [3] 5.25% | [4] 10.9% | [5] 0.45% | [6] 15.5%

O=[N+]([O-])c1cccc(-c2oc(C=Nc3ccccc3)c([N+](=O)[O-])c2-c2cccc([N+](=O)[O-])c2)c1
inactive: [1] -5% | [2] -0.8% | [3] 9.45% | [4] 14.4% | [5] 17.6% | [6] 19.6%
